Source: PubChem (National Center for Advancing Translational Sciences (NCATS))
Shown are actives, neighbours in structure and some others; about 7.4% of the full set was active somewhere.
FLuc counter: firefly luciferase modulation, counter-screen for miR-21 project; P08659; purified FLuc, Km substrates, luminescence inhibition; Potency, µM (titrated, usually from 57.5 µM), inactives show at the highest dose activity change, negative = inhibition, hits mostly inhibitors; actives 6.9% (n = 360,000);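 also: plate controls were vehicle for no effect and reference inhibitor for full effect; nearly all actives have a fitted effect of over 55% in size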
Target sequence (P08659 whole entry, looked up): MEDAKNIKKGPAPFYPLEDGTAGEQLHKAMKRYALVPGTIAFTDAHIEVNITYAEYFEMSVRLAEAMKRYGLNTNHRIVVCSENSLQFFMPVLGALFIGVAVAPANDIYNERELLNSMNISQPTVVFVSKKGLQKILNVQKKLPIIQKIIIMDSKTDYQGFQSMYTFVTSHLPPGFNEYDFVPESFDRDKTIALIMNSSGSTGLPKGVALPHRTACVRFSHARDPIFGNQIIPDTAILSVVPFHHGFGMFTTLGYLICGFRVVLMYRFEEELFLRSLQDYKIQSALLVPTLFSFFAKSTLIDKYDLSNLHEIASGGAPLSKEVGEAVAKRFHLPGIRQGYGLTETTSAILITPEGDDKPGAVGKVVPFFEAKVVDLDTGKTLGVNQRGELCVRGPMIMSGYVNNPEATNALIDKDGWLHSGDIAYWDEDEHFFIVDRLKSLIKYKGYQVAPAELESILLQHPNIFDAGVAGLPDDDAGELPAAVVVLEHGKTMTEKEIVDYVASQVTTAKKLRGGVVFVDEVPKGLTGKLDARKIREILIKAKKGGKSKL
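Purified P. pyralis luciferase, 10 nM final, with Km-level 10 uM D-luciferin and 10 uM ATP in 50 mM Tris acetate pH 7.5, 10 mM Mg acetate, 0.01% Tween-20, 0.05% BSA; 6-point qHTS titration about 60 µM downward; luminescence read.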
NPC1 prom act: activators of NPC1 promoter | AID 485313 | Huh7 NPC1 promoter luciferase reporter, 24 h | Potency, µM (doses to about 9.22 µM), for inactives: top-dose activation, most hits filed as activators | actives 2.4% (n = 320,000); also: % of control where 0% means no effect; nearly all actives have a fitted effect of over 60% in size
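Readout is luciferase luminescence, reflecting NPC1 promoter activation in stably transfected Huh7 cells after 24 h compound exposure at 37 °C in reduced-serum medium with 10% FBS.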
ELG1 genotox: genotoxicity induction in ELG1-luciferase HEK293T cells | HEK293T ELG1-luciferase reporter, luminescence, 16 h | Potency, µM (doses to about 46 µM), for the others: top-dose activity change, positive = activation, usual class: activators | AID 504466 | actives 1.3% (n = 330,000); also: % of control where 0% means no effect; nearly all actives have a fitted effect of over 60% in size
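ELG1-luciferase HEK293T cells, 2,000/well; compound pinned in; 16 hr, 37 °C, 5% CO2; ONE-Glo, 30 min RT; luminescence on CCD imager.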
SMN2 splice up: SMN2 splice variant enhancement | HEK293 SMN2-luciferase splicing reporter, luminescence, 30-36 h | Potency, µM (titrated, usually from 46.1 µM), without a hit: at the highest dose activity change, positive = activation, actives largely listed as activators | actives 2.8% (n = 210,000) | AID 1458; also: % of control where 0% means no effect; nearly all actives have a fitted effect of over 55% in size
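HEK293 cells carry an SMN2 minigene-luciferase reporter in which exon 7 inclusion puts luciferase in frame. Cells were seeded at 2000 cells/well, attached for 10-12 hours, then exposed to compounds for 30-36 hours at 37C before ONE-Glo luminescence.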
Rab9 promoter act: Rab9 promoter activation; Huh7 Rab9 promoter-luciferase reporter, luminescence, 24 h; Potency, µM (series often up to 9.22 µM), for the others: at the top dose activation, negative = inhibition, usual class: activators; actives 2.8% (n = 320,000); AID 485297; also: % of control where 0% means no effect; nearly all actives have a fitted effect of over 60% in size
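Huh7 cells stably carrying a Rab9 promoter-luciferase reporter, 1500 cells per well in OP-MEM I with 10% FBS, treated with compound 24 hours at 37C. Luciferase activity read by luminescence after 10 minutes with Amplite reagent.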
KinaseGlo FLuc: Kinase-Glo luciferase inhibition (counter-screen) | Q27757 | Kinase-Glo luciferase, ATP luminescence, 8 min | Potency, µM (highest dose often 38.3 µM), for inactives: at the highest dose activity change, negative = inhibition, most hits filed as inhibitors | actives 0.28% (n = 200,000); also: % is scaled to controls: 0 for no effect and ±100 for the full control effect; nearly all actives have a fitted effect of over 60% in size
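Luminescence was the read-out, taken after 8-minute incubation at ambient temperature. Luciferase turned over luciferin with 10 uM ATP in imidazole pH 7.2 buffer containing KCl, MgCl2, Tween 20 and BSA.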
The depositor's hits bear a star; ? = inconclusive; . = no result shown; [ ] = another dose, or the depositor's remark. Calls follow the shape of the dose curve; as a rule, active = well fitted curve in the direction sought with a large enough effect; inconclusive = small, poorly fitted or top-dose-only effect, or another doubt; inactive = no such curve, though single readings can be large; an effect the other way counts as inactive or inconclusive. Potency is read from the fitted curve at half-maximal effect.

SMILES | FLuc counter | NPC1 prom act | ELG1 genotox | SMN2 splice up | Rab9 promoter act | KinaseGlo FLuc
Cn1cc(Cl)c(C(=O)Nc2nccs2)n1 | -18.7% | 15.5% | 23.8% | . | 21.8% | .
CC1=CC(C)(C)Nc2ccc(OC(=O)c3cccnc3)cc21 | -16.1% | -9.5% | 6.8% | -7.4% | 4.4% | -0.9%
CCOc1ccccc1OCC(=O)Nc1cccc(S(=O)(=O)NC2=NCCCCC2)c1 | -0.6% | 1.5% | -3.9% | . | -4.1% | .
COc1ccccc1N1CCN(C(=O)c2cc3c(=O)n(C)c4ccccc4c3s2)CC1 | -16.7% | . | . | -13.4% | . | .
O=C(Nc1nc(-c2ccccn2)cs1)c1ccc(Br)s1 | 19µM* | -3.0% | ? | -95.7% | -3.4% | 20.8%
CCNC(=O)c1ccc(CSc2nc3ccccc3s2)cc1 | 5.36µM* | 6.1% | 10.7% | . | -0.9% | .
COc1ccc(C2CC(=O)c3cc(-c4nc(-c5cccc([N+](=O)[O-])c5)cs4)c(=O)n(-c4ccccc4C)c3C2)cc1 (stereo not given) | -6.5% | . | . | 6.7% | . | .
CCOC(=O)c1cccc(NC(=O)NC(C)c2c(-n3cccc3)sc3c2CCN(C)C3)c1 (stereo not given) | -8.6% | . | . | . | . | .
C=CCN1C(=O)/C(=C\c2ccc(OC(=O)c3ccco3)c(OC)c2)SC1=S | 2.7% | -6.3% | 6.2% | -40.5% | 0.6% | 0.3%
Cc1ccc(C(=O)COC(=O)c2cc(-c3cccs3)nc3ccccc23)cc1 | 2.39µM* | . | . | -1.8% | . | .
Cc1cc(O)ccc1Nc1nc(-c2cccnc2)cs1 | 6.01µM* | ? | 6.9% | . | -0.1% | .
CCCCNC(=O)c1ccc2c(=O)n(Cc3ccc(OC)cc3)c(=O)[nH]c2c1 | 0.0% | . | . | 1.2% | . | .
CCCCSCCCNC(=O)c1cn(C)c2ccc(S(=O)(=O)N3CCCCCC3)cc2c1=O | -1.6% | . | . | 9.1% | . | .
O=C1C(=Cc2cccs2)C(=O)c2ccccc21 | 4.78µM* | -1.4% | 10.4% | 5.5% | 10.2% | ?
Brc1ccccc1-n1ncc2c1ncn1nc(Cc3ccccc3)nc21 | 16.9µM* | . | . | 21.6% | . | .
c1ccc2c(c1)NC1(CCCC1)n1c-2nc2ccccc21 | 19µM* | 28.6% | 1.8% | 11.1% | 2.0% | -4.5%
COc1cccc(NC(=O)C2CCCN(S(=O)(=O)c3cn(C(C)C)cn3)C2)c1 (stereo not given) | 5.0% | . | . | . | . | .
CCc1ccc(C(=O)c2c(N)c(-c3nc(-c4ccc5c(c4)OCO5)cs3)c3ccccn23)cc1 | -7.9% | . | . | -4.9% | . | .
COc1ccc(OC)c(-c2noc(CSc3nnc(Cc4ccccc4)n3-c3cccc(C)c3)n2)c1 | -18.9% | . | . | -10.0% | . | .
COc1ccc(CNC(=S)NC2CCCCC2)cc1 | -5.1% | -1.8% | 0.3% | . | 4.5% | .
N/C(=N\OC(=O)COc1ccc(Cl)cc1Cl)c1cccnc1 | 6.01µM* | 24.9% | ? | ? | 4.1% | -1.3%
COc1ccccc1C(=O)N(C)c1nnc(-c2ccccc2)s1 | 19µM* | 3.55µM* | 4.6% | . | ? | .
COc1ccc(C2c3c(oc4ccc(F)cc4c3=O)C(=O)N2Cc2ccc3c(c2)OCO3)cc1 (stereo not given) | -2.4% | . | . | -0.8% | . | .
Cc1nccc2[nH]c(=O)c(C(=O)NC3CCCCC3C)cc12 (stereo not given) | 0.7% | -1.4% | 18.4% | 12.6µM* | 12.9% | 5.2%
Nc1c(C(=O)Nc2ccc3c(c2)OCCO3)nnn1Cc1cccc(Br)c1 | ? | ? | 8.3% | . | 3.98µM* | .
SMILES | FLuc counter | NPC1 prom act | ELG1 genotox | SMN2 splice up | Rab9 promoter act | KinaseGlo FLuc
COc1cccc(-c2nn(-c3ccc(F)cc3)cc2C(=O)NCC2CCCO2)c1 (stereo not given) | 16.9µM* | -0.4% | -6.2% | . | -1.6% | .
CCc1ccccc1NC(=O)CN1C(=O)CCn2nc(-c3cccn3C)cc21 | 4.5% | . | . | . | . | .
COc1ccc(/C=C2/SC(=S)N(CCCC(=O)Nc3cccc(O)c3)C2=O)cc1 | 13.5µM* | -4.4% | 6.1% | . | -6.6% | .
COc1ccc2cc([S+]([O-])Cc3ncc(C)c(OC)c3C)nc2c1 | . | 15.5%[46.1 µM] | . | . | 13.2%[46.1 µM] | .
CCc1ccc(NC(=S)N2CCC(NC(=O)c3ccccc3)CC2)cc1 | 0.5% | 1.7% | -4.4% | . | -1.4% | .
O=C(CCS(=O)(=O)c1ccccc1)Nc1ccc(-c2nc3ccccc3s2)cc1 | -19.5% | 1.58µM* | ? | 1µM* | 0.501µM* | 4.0%
O=C(NCc1ccccc1)c1ccc(-c2ccccc2F)o1 | 13.5µM* | 26.1% | 13µM* | 31.6µM* | ? | 1.7%
Cc1ccc(S(=O)(=O)Nc2cccc(-c3ccc(N4CCC(C)CC4)nn3)c2)s1 | 0.757µM* | . | . | . | . | .
O=C(Oc1ccc(Cl)c2cccnc12)c1cccc([N+](=O)[O-])c1 | ? | -1.6% | -0.3% | 6.4% | -3.2% | -2.8%
CCOc1ccc(CNC(=O)c2ccc(NC(=O)C3=CSCCO3)cc2)cc1 | -6.4% | 1.2% | 4.2%[9.26 µM] | . | 6.3% | .
Cc1cc(O)c(/C=N/Nc2ccccc2Cl)c(=O)o1 | ? | ? | ? | -1.4% | 29.8% | -2.2%
O=[N+]([O-])c1cccc(C2=NC(c3ccccc3)CO2)c1 (stereo not given) | 26.9µM* | ? | ? | 1.5% | ? | 0.5%
CCc1ccc(C(=O)c2oc3nc(C)cc(C)c3c2N)cc1 | 15.1µM* | 2.6% | 6.0% | -4.6% | 24.2% | -3.3%
Clc1ccc(OCc2nc(-c3ccncc3)no2)c(Cl)c1 | 2.13µM* | 0.891µM* | 7.31µM* | 15.8µM* | 0.631µM* | -2.3%
COc1ccc2nc(C)cc(N/N=C/c3ccc(F)cc3)c2c1 | 16.9µM* | -38.9% | -16.7% | . | -11.9% | .
Cc1cccc(Nc2nnc(SCC(=O)Nc3ccccc3[N+](=O)[O-])s2)c1 | 7.57µM* | 3.3% | -4.6% | 2.5% | 11.9% | -2.6%
CCOC(=O)c1ccoc1CSCc1ccc(C(=O)OC)o1 | 4.6% | -1.1% | 20.6µM* | 13.2% | 16.8% | -1.3%
N/C(=N\OC(=O)c1cc([N+](=O)[O-])ccc1Cl)c1ccccn1 | 23.9µM* | 3.1% | 6.9% | . | -12.9% | .
COc1ccc(-c2nc(CCl)cs2)cc1 | 9.53µM* | 18.5% | ? | 4.6% | ? | -9.6%
Cc1ccc(CNC(=O)CSc2nc3ccccc3nc2Cc2ccc(C)cc2)cc1 | -4.5% | . | . | . | . | .
CCCCc1cc2c(cn1)=C(OC(=O)c1cccs1)C(C)(OC(=O)CC)C(=O)C=2 (stereo not given) | . | . | . | 12.6%[9.22 µM] | . | -7.9%[7.66 µM]
Cc1cc(C)c(C#N)c(SCc2nnc(-c3ccccc3)o2)n1 | 3.01µM* | -2.4% | ? | -38.6%[1.84 µM] | -4.6% | -2.0%
N=C1/C(=C\c2ccc(SCc3ccco3)o2)C(=O)N=C2SC=NN12 | 8.49µM* | -0.8% | 5.9% | 1.1% | 21.5% | -7.3%
CN1C(=O)/C(=C/c2ccc3c(c2)OCO3)N=C1c1ccccc1 | 4.78µM* | 0.2% | -1.8% | 8.3% | -2.0% | -0.6%
